# From PubChem BioAssay (EPA / NIEHS)
# Calls of active or inactive are those of the source. Rule for the calls: active = hit-call score of the fitted dose curve at least 0.9, where 1 is the maximum; inactive = score below 0.9.
# Tests used:
# [1] = ATG_AP_1_CIS: Attagene CIS-FACTORIAL HepG2 Assay for human Activator Protein 1 (AP-1) (AID 2282931); conditions: HepG2 Attagene cis-factorial AP-1 reporter mRNA; actives raise or lower the signal
# Method in brief: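 Multiplexed HepG2 reporter assay, 24 h dosing. mRNA induction detected by RT-PCR plus capillary electrophoresis. Activity fitted in both directions against DMSO.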
# [2] = ATG_AP_2_CIS: Attagene CIS-FACTORIAL HepG2 Assay for human Activator Protein 2 (AP-2) (AID 2282932); conditions: HepG2 AP-2 cis-reporter, Attagene transcription factor profiling; actives raise or lower the signal
# Method in brief: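 HepG2, transient MRTU transfection, cis-regulated reporters; 24 h compound exposure; RNA isolated, RT-PCR, 6-FAM labelling, HpaI digest, CE fluorescence. DMSO = negative control/baseline, bidirectional fit.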
# [3] = biological target: Transcription factor E2F1 (Homo sapiens) (UniProt Q01094); test: ATG_E2F_CIS: Attagene CIS-FACTORIAL HepG2 Assay for human E2F Transcription Factor 1 (AID 2282935); conditions: HepG2 Attagene cis-reporter, E2F reporter RNA transcripts; actives raise or lower the signal
# Chain of Transcription factor E2F1 (Homo sapiens) (Q01094 whole entry, looked up): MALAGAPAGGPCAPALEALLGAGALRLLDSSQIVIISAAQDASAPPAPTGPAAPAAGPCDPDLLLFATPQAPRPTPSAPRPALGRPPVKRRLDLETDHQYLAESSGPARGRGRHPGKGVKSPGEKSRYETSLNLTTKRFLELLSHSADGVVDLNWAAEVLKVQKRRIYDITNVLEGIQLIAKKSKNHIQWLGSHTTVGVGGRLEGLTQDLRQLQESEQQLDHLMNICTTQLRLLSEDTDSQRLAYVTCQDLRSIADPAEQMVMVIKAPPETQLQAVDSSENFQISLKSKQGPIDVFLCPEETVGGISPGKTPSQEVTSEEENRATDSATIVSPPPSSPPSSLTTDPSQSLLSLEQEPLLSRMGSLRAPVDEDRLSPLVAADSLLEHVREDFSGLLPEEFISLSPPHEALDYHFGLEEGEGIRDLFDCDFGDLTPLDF
# Method in brief: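 Cis-element reporter mRNA induction in transiently transfected HepG2, 24 h exposure. Activity fitted in both directions relative to DMSO negative control.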
# [4] = ATG_E_Box_CIS: Attagene CIS-FACTORIAL HepG2 Assay for human Enhancer Box (E-box) (AID 2282936); conditions: HepG2 E-box cis-reporter transcription, actives raise or lower the signal
# Method in brief: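 Cells: HepG2 (human liver), transient MRTU transfection. Exposure 24 h. RNA → oligo(dT) RT → PCR → 6-FAM label → HpaI → CE. Activity fitted both directions relative to DMSO.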
# [5] = ATG_M_61_CIS: Attagene CIS-FACTORIAL HepG2 Assay for M61 Transcription Factor (Internal Marker) (AID 2282937); conditions: HepG2 Attagene CIS-FACTORIAL M61 internal marker reporter; actives raise or lower the signal
# Method in brief: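 Endogenous transcription factor activity in HepG2 is read through transiently transfected cis-element reporter units. After 24 h dosing, RNA undergoes reverse transcription, PCR and primer extension with 6-FAM before capillary electrophoresis; DMSO-referenced bidirectional fit.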
# [6] = ATG_EGR_CIS: Attagene CIS-FACTORIAL HepG2 Assay for human Early Growth Response 1 (EGR1) (AID 2282938); conditions: HepG2 Attagene CIS-FACTORIAL EGR reporter mRNA; actives raise or lower the signal
# Method in brief: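 Activity is taken as induction or loss of reporter mRNA versus DMSO, fitted bidirectionally. Transcripts from cis-regulated reporter units in transiently transfected HepG2 were measured after 24 h by RT-PCR with capillary electrophoresis.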
# [7] = ATG_M_19_CIS: Attagene CIS-FACTORIAL HepG2 Assay for M19 Transcription Factor (Internal Marker) (AID 2282939); conditions: HepG2 Attagene CIS-FACTORIAL M19 internal marker reporter; actives raise or lower the signal
# Method in brief: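 Chemical-treated HepG2 (24 h) with MRTU constructs; reporter transcripts detected by fluorescent RT-PCR fragment analysis on capillary electrophoresis. Internal background marker, DMSO as baseline.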
# [8] = ATG_ERE_CIS: Attagene CIS-FACTORIAL HepG2 Assay for Estrogen Response Element (ERE) (AID 2282940); conditions: HepG2 ERE cis-reporter, Attagene RNA transcript; actives raise or lower the signal
# Method in brief: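 Human liver cells (HepG2) bearing transiently transfected, promoter-regulated reporter units were exposed 24 h. Reporter mRNA induction was detected by capillary electrophoresis of labelled RT-PCR products and fitted bidirectionally to DMSO.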
# [9] = ATG_Ets_CIS: Attagene CIS-FACTORIAL HepG2 Assay for human Erythroblast Transformation Specific (ETS) (AID 2282941); conditions: HepG2 ETS cis-reporter transcription, actives raise or lower the signal
# Method in brief: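 Human HepG2 hepatoma cells were transiently transfected with promoter-driven reporter constructs and treated for 24 hours. Reporter transcripts were quantified by RT-PCR with fluorescent primer extension; bidirectional curve fitting used DMSO as reference.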
# [10] = biological target: Hepatocyte nuclear factor 3-beta (Homo sapiens) (UniProt Q9Y261); test: ATG_FoxA2_CIS: Attagene CIS-FACTORIAL HepG2 Assay for human Forkhead box A2 (FOXA2) (AID 2282942); conditions: HepG2 cis-reporter transcription factor activity, 24 h; actives raise or lower the signal
# Chain of Hepatocyte nuclear factor 3-beta (Homo sapiens) (Q9Y261 whole entry, looked up): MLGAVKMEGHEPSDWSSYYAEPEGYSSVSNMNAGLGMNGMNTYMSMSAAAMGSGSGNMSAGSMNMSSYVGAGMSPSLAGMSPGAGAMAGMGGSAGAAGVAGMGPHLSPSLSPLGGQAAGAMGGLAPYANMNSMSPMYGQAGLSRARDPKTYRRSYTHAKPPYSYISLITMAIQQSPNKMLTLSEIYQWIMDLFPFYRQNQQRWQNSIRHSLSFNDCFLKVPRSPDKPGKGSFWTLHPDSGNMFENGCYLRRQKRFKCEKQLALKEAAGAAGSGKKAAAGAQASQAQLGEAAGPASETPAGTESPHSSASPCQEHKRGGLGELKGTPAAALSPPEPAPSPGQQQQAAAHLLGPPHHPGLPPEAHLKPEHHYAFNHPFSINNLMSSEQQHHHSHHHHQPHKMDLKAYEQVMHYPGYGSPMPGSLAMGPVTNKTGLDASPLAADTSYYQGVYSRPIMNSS
# Method in brief: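 Reporter transcript induction is measured by fluorescence after capillary electrophoresis of RT-PCR products from HepG2 cells exposed 24 h. Cis-regulated reporter units report endogenous factor activity; curves fitted both directions against DMSO.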
# [11] = ATG_FoxO_CIS: Attagene CIS-FACTORIAL HepG2 Assay for human Forkhead box O (FoxO) (AID 2282943); conditions: HepG2 Attagene cis-reporter, FoxO element, mRNA; actives raise or lower the signal
# Method in brief: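 Endogenous transcription factor activity read from multiplexed cis-promoter reporter transcripts in transiently transfected HepG2, 24 h after dosing. Reporter RNA measured via RT-PCR plus capillary electrophoresis of FAM-labeled products; gain or loss relative to DMSO.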
# [12] = ATG_GATA_CIS: Attagene CIS-FACTORIAL HepG2 Assay for human GATA Binding Protein (AID 2282944); conditions: HepG2 GATA cis-element reporter, Attagene multiplex mRNA; actives raise or lower the signal
# Method in brief: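 Transfected cis-reporter HepG2 cells were treated with chemicals for 24 hours. Total RNA was then converted to cDNA, amplified with reporter-specific primers and analysed by fluorescent capillary electrophoresis, using DMSO-treated wells as baseline.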
# [13] = ATG_GLI_CIS: Attagene CIS-FACTORIAL HepG2 Assay for human Zinc Finger Protein GLI1 (AID 2282945); conditions: HepG2, Attagene cis-factorial reporter mRNA, GLI element; actives raise or lower the signal
# Method in brief: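 Bidirectional curve fits relative to DMSO, using reporter mRNA levels from RT-PCR plus capillary electrophoresis. Cells were HepG2 transiently carrying cis-regulated reporter constructs, harvested 24 h after dosing.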
# [14] = biological target: Bile acid receptor (Homo sapiens) (UniProt Q96RI1); test: ATG_IR1_CIS: Attagene CIS-FACTORIAL HepG2 Assay for human Nuclear Receptor Subfamily 1 Group H Member 4 (NR1H4), IR1 submotif (AID 2282946); conditions: IR1 reporter transcription, actives raise or lower the signal
# Chain of Bile acid receptor (Homo sapiens) (Q96RI1 whole entry, looked up, the tested form may be a part): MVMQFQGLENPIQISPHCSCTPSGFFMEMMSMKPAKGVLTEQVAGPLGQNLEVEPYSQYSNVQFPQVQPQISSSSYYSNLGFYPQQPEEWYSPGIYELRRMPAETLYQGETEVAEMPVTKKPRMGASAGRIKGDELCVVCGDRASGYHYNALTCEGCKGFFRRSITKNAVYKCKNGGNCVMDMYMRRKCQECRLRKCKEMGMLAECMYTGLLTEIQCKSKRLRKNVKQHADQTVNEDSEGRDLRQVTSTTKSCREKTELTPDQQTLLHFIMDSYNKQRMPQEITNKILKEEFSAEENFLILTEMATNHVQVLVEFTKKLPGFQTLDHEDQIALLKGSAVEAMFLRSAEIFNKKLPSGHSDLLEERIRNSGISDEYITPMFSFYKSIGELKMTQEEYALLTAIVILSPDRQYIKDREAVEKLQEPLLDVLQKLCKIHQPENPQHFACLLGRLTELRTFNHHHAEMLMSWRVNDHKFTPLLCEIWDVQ
# Method in brief: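 Cells (human HepG2) carry transiently transfected cis-promoter reporter transcription units. Compounds are incubated 24 h, total RNA is reverse-transcribed and amplified, and labelled fragments are resolved by capillary electrophoresis. Curves use DMSO as baseline.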
# [15] = ATG_GRE_CIS: Attagene CIS-FACTORIAL HepG2 Assay for human Glucocorticoid Response Elements (GRE) (AID 2282947); conditions: HepG2 GRE cis-reporter, Attagene multiplex mRNA; actives raise or lower the signal
# Method in brief: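 Transient MRTU transfection of human HepG2 liver cells; cis-regulated reporters report endogenous factors. 24 h dosing → RNA isolation → RT-PCR → 6-FAM primer extension → HpaI cut → CE fragment analysis. Bidirectional fit, DMSO negative control.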
# [16] = ATG_ISRE_CIS: Attagene CIS-FACTORIAL HepG2 Assay for human Interferon Regulatory Factor 1 (IRF1) binding to an Interferon-Stimulated Response Element (ISRE) (AID 2282948); conditions: HepG2 ISRE cis-reporter (Attagene), mRNA transcription readout; actives raise or lower the signal
# Method in brief: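 Cell-based cis-reporter assay; HepG2; 24 h exposure; reporter mRNA by RT-PCR plus capillary electrophoresis fluorescence; activity in either direction scored relative to DMSO.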
# [17] = ATG_M_32_CIS: Attagene CIS-FACTORIAL HepG2 Assay for M32 Transcription Factor (Internal Marker) (AID 2282949); conditions: HepG2 Attagene cis-factorial M32 reporter, mRNA; actives raise or lower the signal;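 note: background control marker of the multiplexed CIS panel rather than a real target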
# Method in brief: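 HepG2 cells transiently transfected with multiplexed cis-regulated reporter units, dosed 24 h. Reporter mRNA quantified by RT-PCR, 6-FAM labelling, HpaI digestion and capillary electrophoresis; bidirectional fit vs DMSO.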
# [18] = ATG_M_06_CIS: Attagene CIS-FACTORIAL HepG2 Assay for M06 Transcription Factor (Internal Marker) (AID 2282950); conditions: HepG2 Attagene CIS-FACTORIAL M06 internal marker reporter; actives raise or lower the signal
# Method in brief: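 Cells (HepG2, transiently carrying cis-driven reporter units) receive chemical for 24 h before RNA isolation. Reporter cDNA is PCR-amplified, FAM-labelled by primer extension, HpaI-digested and sized on a capillary analyser.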
# [19] = biological target: Retinoic acid receptor alpha (Homo sapiens) (UniProt P10276); test: ATG_DR5_RAR_CIS: Attagene CIS-FACTORIAL HepG2 Assay for human Retinoic Acid Receptor Alpha (RARE), DR5 submotif (AID 2282934); conditions: HepG2 Attagene cis-factorial RARE DR5 reporter, mRNA; actives raise or lower the signal;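 for AC50: reporter responds to endogenous RAR alpha beta and gamma in HepG2 not RARA alone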
# Chain of Retinoic acid receptor alpha (Homo sapiens) (P10276 whole entry, looked up): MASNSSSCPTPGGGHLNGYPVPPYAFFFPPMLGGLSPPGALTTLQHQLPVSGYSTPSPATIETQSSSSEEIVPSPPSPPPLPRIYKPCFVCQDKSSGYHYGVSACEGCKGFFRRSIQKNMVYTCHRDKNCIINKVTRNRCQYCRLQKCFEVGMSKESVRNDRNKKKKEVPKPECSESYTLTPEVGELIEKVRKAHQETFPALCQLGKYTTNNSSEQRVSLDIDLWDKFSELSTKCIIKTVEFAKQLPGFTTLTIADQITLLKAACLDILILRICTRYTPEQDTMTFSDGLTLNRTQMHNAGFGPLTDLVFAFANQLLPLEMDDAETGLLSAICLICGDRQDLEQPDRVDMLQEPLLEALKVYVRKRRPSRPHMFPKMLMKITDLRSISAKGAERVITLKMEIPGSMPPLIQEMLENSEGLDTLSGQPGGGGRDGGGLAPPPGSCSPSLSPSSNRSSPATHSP
# Method in brief: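 Reporter transcripts from a DR5-regulated unit, measured via RT-PCR plus capillary electrophoresis, reflect endogenous RAR activity in transiently transfected human HepG2 liver cells. Exposure lasted 24 h; gain or loss of signal scored against DMSO.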
compound,measurement,setting,value
CCOCn1c(-c2ccc(Cl)cc2)c(C#N)c(Br)c1C(F)(F)F,outcome,[1],inactive
same,AC50,[2],3.76 µM (active)
same,outcome,[3],inactive
same,outcome,[4],inactive
same,outcome,[5],inactive
same,AC50,[6],1.83 µM (active)
same,outcome,[7],inactive
same,outcome,[8],inactive
same,AC50,[9],60.1 µM (active)
same,outcome,[10],inactive
same,outcome,[11],inactive
same,outcome,[12],inactive
same,AC50,[13],157 µM (active)
same,AC50,[14],38.3 µM (active)
same,AC50,[15],38.1 µM (active)
same,AC50,[16],1.42 µM (active)
same,AC50,[17],148 µM (active)
same,outcome,[18],inactive
O=c1[nH]c(=O)n(Cl)c(=O)n1Cl,outcome,[1],inactive
same,outcome,[2],inactive
same,outcome,[3],inactive
same,outcome,[4],inactive
same,outcome,[6],inactive
same,outcome,[9],inactive
same,outcome,[10],inactive
same,outcome,[11],inactive
same,outcome,[12],inactive
same,outcome,[13],inactive
same,outcome,[15],inactive
same,outcome,[16],inactive
BrCc1ccc(Br)cc1,outcome,[1],inactive
same,outcome,[2],inactive
same,outcome,[19],inactive
same,outcome,[3],inactive
same,outcome,[4],inactive
same,outcome,[5],inactive
same,outcome,[6],inactive
same,outcome,[7],inactive
same,outcome,[8],inactive
same,outcome,[9],inactive
same,outcome,[10],inactive
same,outcome,[11],inactive
same,outcome,[12],inactive
same,outcome,[13],inactive
same,outcome,[14],inactive
same,outcome,[16],inactive
same,outcome,[17],inactive
Nc1ncn[nH]1,outcome,[1],inactive
same,outcome,[2],inactive
same,outcome,[3],inactive
same,outcome,[4],inactive
same,outcome,[5],inactive
same,outcome,[6],inactive
same,outcome,[7],inactive
same,outcome,[9],inactive
same,outcome,[10],inactive
same,outcome,[11],inactive
same,outcome,[13],inactive
same,outcome,[14],inactive
same,outcome,[15],inactive
same,outcome,[16],inactive
same,outcome,[17],inactive
same,outcome,[18],inactive
CCCCS(=O)(=O)Cl,outcome,[1],inactive
same,outcome,[2],inactive
same,outcome,[19],inactive
same,outcome,[3],inactive
same,outcome,[5],inactive
same,outcome,[6],inactive
same,outcome,[7],inactive
same,outcome,[9],inactive
same,outcome,[10],inactive
same,outcome,[11],inactive
same,outcome,[12],inactive
same,outcome,[13],inactive
same,outcome,[14],inactive
same,outcome,[15],inactive
same,outcome,[16],inactive
same,outcome,[17],inactive
same,outcome,[18],inactive
COc1ccc([N+](=O)[O-])cc1O,outcome,[1],inactive
same,outcome,[2],inactive
same,outcome,[3],inactive
same,outcome,[4],inactive
same,outcome,[5],inactive
same,outcome,[6],inactive
same,outcome,[7],inactive
same,outcome,[8],inactive
same,outcome,[9],inactive
same,outcome,[10],inactive
same,outcome,[11],inactive
same,outcome,[12],inactive
same,outcome,[13],inactive
same,outcome,[14],inactive
same,outcome,[15],inactive
same,outcome,[16],inactive
same,outcome,[17],inactive
same,outcome,[18],inactive
C=CC(Cl)CCl (centres undefined),outcome,[1],inactive
same,outcome,[2],inactive
same,outcome,[19],inactive
same,outcome,[3],inactive
same,outcome,[4],inactive
same,outcome,[5],inactive
same,outcome,[6],inactive
same,outcome,[7],inactive
same,outcome,[9],inactive
same,outcome,[10],inactive
same,outcome,[11],inactive
same,outcome,[12],inactive
same,outcome,[13],inactive
same,outcome,[14],inactive
same,outcome,[15],inactive
same,outcome,[16],inactive
same,outcome,[17],inactive
same,outcome,[18],inactive
CCCCN(CCCC)C(=S)S,AC50,[1],171 µM (active)
same,outcome,[2],inactive
same,AC50,[19],100 µM (active)
same,outcome,[3],inactive
same,AC50,[4],130 µM (active)
same,outcome,[5],inactive
same,AC50,[6],110 µM (active)
same,outcome,[7],inactive
same,outcome,[8],inactive
same,outcome,[9],inactive
same,AC50,[10],100 µM (active)
same,outcome,[11],inactive
same,outcome,[12],inactive
same,AC50,[13],140 µM (active)
same,outcome,[15],inactive
same,AC50,[16],126 µM (active)
same,outcome,[17],inactive
same,outcome,[18],inactive
